# CYP2C19 activ: human CYP2C19 activators, primary screen, biochemical, luminescence | Cytochrome P450 2C19 (Homo sapiens), P33261 | recombinant CYP2C19, luciferin-H EGE luminescence; hits give high values; 0 = fully inhibited enzyme, 1 = untreated enzyme | activation factor at 5 µM | 96,000 tested, under 10 active | AID 1025, 2008;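 active = activation factor of at least 2 at 5 µM in the primary screen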;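 also: 0 = wells with 2.5 mM tranylcypromine and 1 = vehicle-only wells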
# CYP2C9 activ: human CYP2C9 activators, primary screen, biochemical, luminescence. recombinant CYP2C9, luciferin-H conversion; hits give high values; factor 1 = untreated enzyme, 0 = blocked. Cytochrome P450 2C9 (Homo sapiens), P11712. hit rate 1.4% among 96,000. activation factor at 5 µM;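 active = activation factor of 2 or more for CYP2C9 at a 5 µM dose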;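 also: 0 = sulfaphenazole-blocked wells and 1 = vehicle-only wells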
# Target sequence (P11712 whole entry, looked up): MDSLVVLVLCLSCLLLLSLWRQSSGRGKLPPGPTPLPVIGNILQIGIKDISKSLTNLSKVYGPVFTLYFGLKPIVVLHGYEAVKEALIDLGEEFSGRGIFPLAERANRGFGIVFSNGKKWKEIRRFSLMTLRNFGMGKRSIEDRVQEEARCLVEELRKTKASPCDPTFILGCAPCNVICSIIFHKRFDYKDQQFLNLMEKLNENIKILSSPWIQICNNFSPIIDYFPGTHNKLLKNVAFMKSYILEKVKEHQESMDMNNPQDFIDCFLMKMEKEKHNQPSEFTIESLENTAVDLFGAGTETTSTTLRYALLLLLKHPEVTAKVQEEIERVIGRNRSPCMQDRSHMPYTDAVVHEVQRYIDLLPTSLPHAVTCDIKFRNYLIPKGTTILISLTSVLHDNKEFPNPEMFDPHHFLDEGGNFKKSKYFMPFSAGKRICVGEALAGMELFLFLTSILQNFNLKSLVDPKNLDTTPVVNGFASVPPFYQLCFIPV
# CYP2C9 inh: blockers of cytochrome P450 2C9 activity – biochemical, luminescence, ADME assay, primary screen; hit rate 20% among 96,000; inhibition, % at 5 µM; AID 777, 2007; P11712; CYP2C9 Supersomes, luciferin-H conversion;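 active = blocking of liver enzyme CYP2C9 beyond about 50% at 5 µM, limit read from the data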
# Measles CPE: compounds protecting cells from measles virus cytopathic effect, primary screen, measles RdRp inhibitor project, single point, MLSMR library, absorbance | Measles virus-infected cells, CPE protection | protection (pct of control), % at 4 µM | hit rate 1.5% among 140,000 | AID 841, 2007; in the data active = protection mostly above about 24%, no sharp cut-off; inactive = mostly below about 26%
# CYP2C19 inh: blockers of cytochrome P450 2C19 activity – biochemical, luminescence, ADME assay, primary screen; hit rate 21% among 96,000; CYP2C19 Supersomes, luciferin-H EGE luminescence, 30 min; inhibition, % at 5 µM;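 active = CYP2C19 inhibition above a set limit at 5 µM in the primary screen, cut at about 50% in these data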;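 also: plate controls were negative control wells for no effect and 2.5 mM tranylcypromine positive control for full effect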
# Active calls of the source: *; nt = no result shown. A selection: hits, their analogues and other compounds. The true share with any hit is near 22%.
SMILES,CYP2C19 activ,CYP2C9 activ,CYP2C9 inh,Measles CPE,CYP2C19 inh
CCCCNC(=O)c1nn(-c2ccccc2OC)c(=O)c2ccccc12,1,0.9,7.0,34.6,4.8
Nc1nnc(CC(=O)N/N=C/c2ccc(-c3ccccc3)o2)s1,nt,nt,nt,19.5,nt
C=CCOC(=O)C(C#N)c1nc2ccccc2nc1N1CCN(Cc2ccc3c(c2)OCO3)CC1 (stereo not drawn),0.7,0.4,57.3*,11.4,25.9
Cc1cc(C)c2[nH]c(=O)c(CN(Cc3ccc4c(c3)OCO4)Cc3nnnn3C3CCCC3)cc2c1,0.2,0.1,90.8*,5.9,84.4*
CCCCC(=O)Nc1ccc(C(=O)OC2CCCCC2)cc1,0.3,0.1,91.4*,5.6,74.4*
Cc1ccc(OC2=NS(=O)(=O)c3ccccc32)cc1,1.2,1,4.3,27.7*,-17.7
O=c1c2cc(N3CCOCC3)ccc2[nH]c(=S)n1CCN1CCCC1,1.2,1.1,-7.7,12.1,-15.4
CCc1ccc(NC(=O)N(CCCN2CCOCC2)C(C)c2cc3cccc(OC)c3o2)cc1 (stereo not drawn),0.6,0.3,68.4*,8.8,40.2
Cc1cc(C)n(-c2ccc(C(=O)OC(C)C)cc2)n1,0.9,0.9,12.1,16.8,12.6
Cc1cc(NS(=O)(=O)c2ccc(N)cc2)no1,nt,nt,nt,10.7,nt
CCN(Cc1ccccc1)c1ccc(/C=N/NS(=O)(=O)c2cccc([N+](=O)[O-])c2)cc1,nt,nt,nt,7.9,nt
CCOC(=O)c1cccc(NC(=O)CN(c2ccc(OC)cc2)S(=O)(=O)c2c(C)noc2C)c1,0.2,0.1,94.5*,1.3,77.2*
COc1cc2nc(C3CCC3)n(NC(=O)C(OC(C)=O)c3ccccc3)c(=O)c2cc1OC (stereo not drawn),1,0.9,7.3,6.5,3.8
Cc1ccc(CNC(=O)CCCn2c(=O)[nH]c3ccccc3c2=O)cc1,0.9,0.8,20.5,4.2,5.0
Cc1ccc2nc(Cl)c(CN(Cc3cccs3)C(=O)C3CC3)cc2c1,1,0.8,16.9,37.4*,0.8
COc1cccc2c(=O)c(C(=O)O)c[nH]c12,1.2,0.7,33.2,4.7,-17.1
CN(CCC(=O)Nc1ccc2c(c1)OCO2)Cc1ccccc1,0.7,0.5,52.0*,5.1,31.9
O=C(CSc1n[nH]c(-c2ccncc2)n1)c1ccccc1,0.1,0,96.4*,17.5,89.8*
Nc1ccc2nc(-c3ccccc3)[nH]c2c1,0.8,0.9,6.0,57.4*,18.7
Cc1c(-c2ccccc2)[nH]n2c(=O)c3c(nc12)CCCC3,nt,nt,nt,18.3,nt
COc1ccccc1N1CCN(S(=O)(=O)CC23CCC(CC2=O)C3(C)C)CC1 (stereo not drawn),0.4,1.2,-24.3,26.4,59.5*
COc1ccc(C2OC34CCCCC3C(C#N)(C#N)C2(C#N)C(=N)O4)cc1 (stereo not drawn),0.8,0.9,10.0,8.3,16.2
COc1ccc(C2c3c(oc4ccccc4c3=O)C(=O)N2c2ccc(C)cn2)cc1OC (stereo not drawn),0.9,0.7,25.9,7.6,13.5
CCCN(CC(=O)Nc1cccc(Br)c1)CC(=O)Nc1ccc(F)c(F)c1F,nt,nt,nt,18.4,nt
COC(=O)c1ccc(OC)c(CSc2nnc(-c3ccc(C(C)(C)C)cc3)o2)c1,0.1,0.2,84.0*,7.3,90.3*
O=CN1CCN(C(=O)c2ccccc2F)CC1,1,1.2,-18.9,5.2,0.3
Cc1ccc(-c2nnc(SCC(=O)N3CCCC3)o2)cc1,0.9,0.9,8.6,19.8,11.8
CS(=O)(=O)N(CC(=O)NCc1ccc2c(c1)OCO2)c1ccccc1,0.7,1,-2.5,27.5,26.0
Cc1cccc(C(=O)N/N=C/c2ccncc2)c1,0.4,0.6,39.0,3.5,64.1*
O=S(=O)(NCCSc1ccccc1)c1ccc2c(c1)OCCO2,0.1,1,1.6,15.6,86.7*

# Screening results as filed in PubChem.
